± gives the standard deviation of the averaged measurements.
System: Listeria monocytogenes 10403S
Assay: growth inhibition relative to ceftriaxone-alone control; higher = stronger potentiation of ceftriaxone growth inhibition
Details: 10 µM; ceftriaxone 1 ug/ml; 12 h
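Further: End-point A600 read in BHI broth at 37 °C with 2% DMSO, inhibition computed as (1 − OD with compound plus ceftriaxone ÷ OD with ceftriaxone only) × 100.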

Compound | growth inhibition
NC(=O)c1ccc(Oc2nccc(-c3c(-c4ccc(F)cc4)ncn3C3CCNCC3)n2)cc1 | -2.66 ± 0.33%
CN(c1ncccc1CNc1nc(Nc2ccc3c(c2)CC(=O)N3)ncc1C(F)(F)F)S(C)(=O)=O | 41.8 ± 28%
Cc1ccc(C(=O)NC2CCCCC2)cc1-c1ccc(C(=O)NCC2CC2)cc1 | -1.78 ± 6.1%
CC(C)c1ccc2c(c1)NC(=O)/C2=N/Nc1ccc(S(N)(=O)=O)cc1 | -0.275 ± 0.88%
NS(=O)(=O)c1cccc(-c2ccc3c(NC(=O)C4CC4)n[nH]c3c2)c1 | 0.81 ± 3.7%
N#Cc1cccc(Nc2ncc(-c3ccccc3)o2)c1 | -4.01 ± 1.7%
FC(F)(F)c1ccc(/C=C/c2nc(COc3ccc(CCCCn4ccnn4)cc3)co2)cc1 [Mubritinib (TAK 165)] | 16.1 ± 6.1%
NS(=O)(=O)c1ccc(N/N=C2\C(=O)Nc3ccc(C(=O)NCc4ccncc4)cc32)cc1 | -9.46 ± 18%
FC(F)(F)c1cccc(-c2nn3ncccc3c2-c2ccnc(Nc3ccc4c(c3)OCCO4)n2)c1 | -5.79 ± 1.8%
NC(=O)Cc1ccccc1Oc1nccc(-c2c(-c3ccc(F)cc3)ncn2C2CCNCC2)n1 | -2.82 ± 0.75%
c1cncc(CN2CCC(n3ncc4c(N5CCOCC5)nc(-c5ccc6[nH]ccc6c5)nc43)CC2)c1 | 37.1 ± 17%
Cc1[nH]nc2ccc(-c3cncc(OC[C@@H](N)Cc4ccccc4)c3)cc12 | 76.8 ± 16%
COc1ccc(-c2nn3ncccc3c2-c2ccnc(Nc3cccc(C(F)(F)F)c3)n2)cc1 | 2.98 ± 4.9%
C[C@@H](Oc1cc(-n2cnc3ccc(OC4CCN(C)CC4)cc32)sc1C(N)=O)c1ccccc1Cl | 0.604 ± 2.5%
COc1cc(Nc2ncc3c(n2)-c2ccc(Cl)cc2C(c2c(F)cccc2OC)=NC3)ccc1C(=O)O | 43 ± 37%
Cn1c(=O)c(F)c(Nc2ccc(I)cc2F)c2c(=O)n(C[C@@H](O)CO)cnc21 | 23 ± 13%
c1ccc(Oc2ccc(Nc3ncc(-c4ccccc4)o3)cc2)cc1 | -0.487 ± 1.7%
Clc1ccc(-c2nn3ncccc3c2-c2ccnc(Nc3ccccc3)n2)cc1 | -7.12 ± 3.8%
Nc1cccc(-c2cc3c(Oc4cccc(O)c4)ncnc3[nH]2)c1 | -3.72 ± 8.2%
Cc1ccc(NC(=O)c2cccc(N(C)C)c2)cc1NC(=O)c1ccc(O)cc1 | 29.5 ± 12%
CNC(=O)Nc1ccc(-c2nc(N3CC4CCC(C3)O4)c3cnn(C4CCC5(CC4)OCCO5)c3n2)cc1 | 7.7 ± 6.6%

Compound | growth inhibition
Cc1c(NC(=O)OC[C@@H]2COCCN2)cn2ncnc(Nc3ccc4c(cnn4Cc4cccc(F)c4)c3)c12 | 44.1 ± 20%
CN1CCC(C(=O)Nc2n[nH]c3nnc(-c4ccccc4)cc23)CC1 | 17.5 ± 11%
O=c1cc(N2CCOCC2)oc2c(-c3ccccc3)cccc12 | 27.4 ± 29%
CN(C[C@@H]1COCCO1)S(=O)(=O)Nc1ccc2ccc3ncc(-c4cnn(C)c4)cc3c(=O)c2c1 | -22.01 ± 0.12%
NC(=O)c1cccc(Nc2nccc(Nc3cccc(F)c3)n2)c1 | -4.52 ± 12%
COC(=O)Nc1nc2cc(Oc3ccc(NC(=O)Nc4cccc(C(=O)O)c4)cc3)ccc2[nH]1 | 7.27 ± 7.2%
COc1cc(C)c(N(C)C(=O)CN(C)C)cc1Nc1nc(Nc2cccc(F)c2C(N)=O)c2cc[nH]c2n1 | -0.447 ± 1%
NC(=O)c1sc(-n2cnc3cc(C(F)(F)F)ccc32)cc1OCc1ccccc1Br | -7.84 ± 1.8%
COc1cccc(Nc2nccc(-c3cnn4ncccc34)n2)c1 | -2.59 ± 1.4%
CCS(=O)(=O)N1CC(CC#N)(n2cc(-c3ncnc4[nH]ccc34)cn2)C1 | 20.4 ± 0.71%
CCc1cccc(NC(=O)Nc2ccc(Oc3ccc4nc(NC(=O)OC)[nH]c4c3)cc2)c1 | 9.75 ± 3.1%
COc1ccc2c(OCc3nnc4ccc(-c5ccccc5)nn34)ccnc2c1 | 11.6 ± 13%
Fc1ccc(Nc2nccc(-c3c(-c4ccc(C(F)(F)F)cc4)nn4ncccc34)n2)cc1F | -3.35 ± 4.4%
O=C1Nc2ccc(-c3cccnc3)cc2C1=Cc1cc(Br)c(O)c(Br)c1 | 22.1 ± 2.9%
OCCCNc1nccc(-c2c(-c3ccc(F)cc3)nn3cc(C(F)(F)F)ccc23)n1 | 15.6 ± 7.1%
COCC(=O)NC/C=C/c1ccc2ncnc(Nc3ccc(Oc4ccc(C)nc4)c(C)c3)c2c1 | -5.16 ± 23%
Oc1cccc(-c2nc(N3CCOCC3)c3oc4ncccc4c3n2)c1 | 22.4 ± 24%
O=C(Nc1n[nH]c2nnc(-c3cccnc3)cc12)C1CC1 | -0.393 ± 1.3%
CC1=C(C(=O)Nc2ccc3[nH]ncc3c2)C(c2ccc(F)cc2)N=C(c2ccc(C(F)(F)F)nc2)N1 (stereo unspecified) | 4.07 ± 7.3%
COc1cc2c(Oc3ccc4[nH]c(C)cc4c3F)ncnc2cc1OCCCN1CCCC1 [Cediranib (AZD2171)] | 46 ± 7.5%

Reference: the supplement of paper PMC5641865, “A screen for kinase inhibitors identifies antimicrobial imidazopyridine aminofurazans as specific inhibitors of the Listeria monocytogenes PASTA kinase PrkA” (The Journal of Biological Chemistry, 2017)
